Test [1] is described as follows: qHTS drug screen for cell cycle checkpoint inhibitors in PARPi-resistant BRCA-mutant ovarian cancer cell lines. (AID 1963452). Note: potency is the fitted concentration of half-maximal effect. The conditions noted are these: PEO1/OlaR viability, CellTiter-Glo luminescence, 96 h; for Z-AUC: stronger effect = lower value. Summed up: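 PEO1, PEO4 and PEO1/OlaR ovarian cancer cells, 600 per well, exposed 96 h at 37C to a dilution series. Viability read by CellTiter-Glo luminescence, normalized to DMSO and empty wells; activity summarized as Z-AUC.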

Test [2] can be described thus: KB-8-5-11 P-gp reporter qHTS against the NCATS DSHEA and TCM libraries (AID 1919977; active = well fitted curve in the direction sought with a large enough effect; note: 0% is about no effect). To be noted: KB-8-5-11 cells; series mostly up to 26.1 µM. Summed up: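 P-gp-overexpressing KB-8-5-11 cells were screened in colchicine-free medium at 500 cells/well, as a titration series. Cells were exposed for 72 h at 37C. Viability was read by CellTiter-Glo luminescence after 30 min at room temperature.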
Background: qHTS replaces the single test concentration by a dilution series.

Setting [3] is: measured here: PEO1 parental Z-AUC.

Results filed as inconclusive are left out. Calls of active or inactive are those of the source. Unless noted, calls come from the whole dose curve.

`CC(C)(C)c1cc(C=C(C#N)C#N)cc(Br)c1O`: the Z-AUC in test [1] was 1.28 (inactive); in test [1] (setting [3]), 1.11; in test [1] (measured here: PEO4 Z-AUC), 0.988.
In the case of `O=C(N[C@@H](COc1ccc2[nH]c(=O)[nH]c2c1)c1ccccc1)c1cccn(Cc2ccc(F)c(F)c2)c1=O`, the Z-AUC in test [1] was -0.315 (inactive); in test [1] (setting [3]) it was 0.00624; in test [1] (measured here: PEO4 Z-AUC), 0.64.
`COc1ccc2c(c[n+](C)c3c4cc5c(cc4ccc23)OCO5)c1OC`: the Z-AUC in test [1] is -0.492 (inactive); in test [1] (setting [3]), 0.375; in test [1] (measured here: PEO4 Z-AUC), 0.195.
For `CC(C)[C@H]1C(=O)N[C@H](CO)Cc2c[nH]c3cccc(c23)N1C`, the figures for the Z-AUC in test [1], in test [1] (setting [3]) and in test [1] (measured here: PEO4 Z-AUC) were 0.277 (inactive), -0.654 and -0.578, respectively.
`COc1ccc(N(C(=O)Oc2c(C)cccc2C)c2ccnc(Nc3ccc(N4CCN(C)CC4)cc3)n2)c(OC)c1`: the Z-AUC was -0.241 (inactive) in test [1], 0.364 in test [1] (setting [3]) and 0.481 in test [1] (measured here: PEO4 Z-AUC).
`O=C(O)CNC(=O)c1c(O)c2ccccc2n(Cc2ccccc2)c1=O`: the results for the Z-AUC in test [1], in test [1] (setting [3]) and in test [1] (measured here: PEO4 Z-AUC) were -0.292 (inactive), 0.683 and 0.802, respectively.
Turning to `CC(C)(O)C(=O)Nc1ccc([N+](=O)[O-])c(C(F)(F)F)c1`, the Z-AUC was 1.27 (inactive) in test [1], 0.567 in test [1] (setting [3]) and 0.85 in test [1] (measured here: PEO4 Z-AUC).
Take `CC1=C(C/C=C(\C)CCC[C@H](C)CCC[C@H](C)CCCC(C)C)C(=O)c2ccccc2C1=O`: the outcome in test [2] was inactive.
On to `CN1CCN(c2ccc([N+](=O)[O-])c3no[n+]([O-])c23)CC1`, for which the Z-AUC in test [1] is 1.21 (inactive); in test [1] (setting [3]), 1.82; in test [1] (measured here: PEO4 Z-AUC), 1.04.
`CCOC(=O)Nc1ccc(NCc2ccc(F)cc2)cc1N`: the results for the Z-AUC in test [1], in test [1] (setting [3]) and in test [1] (measured here: PEO4 Z-AUC) were -0.328 (inactive), 0.0556 and 0.397, respectively.
With `CCNC(=O)C[C@@H]1N=C(c2ccc(Cl)cc2)c2cc(OC)ccc2-n2c(C)nnc21`, the results for the Z-AUC in test [1], in test [1] (setting [3]) and in test [1] (measured here: PEO4 Z-AUC) were -0.661 (inactive), -0.0106 and -0.343, respectively.
For `O=C(N[C@H]1CN2CCC1CC2)c1ccc(Cl)cc1`, the Z-AUC in test [1] was -0.714 (inactive); in test [1] (setting [3]), 0.355; in test [1] (measured here: PEO4 Z-AUC), -0.659.
`C/C=C(/C)C(=O)O[C@H]1C(C)=C2[C@H]([C@@H]1OC(=O)CCCCCCC)[C@@](C)(OC(C)=O)C[C@H](OC(=O)CCC)[C@@]1(O)[C@H]2OC(=O)[C@@]1(C)O`: the Potency in test [1] is 9.8 nM (active). Moreover, the Z-AUC in test [1] (setting [3]) is -2.42; in test [1] (measured here: PEO4 Z-AUC) it was -2.66.
Turning to `COC1=C[C@@H]2[C@@H]3Cc4ccc(OC)c(O)c4[C@]2(CCN3C)CC1=O`, the Z-AUC in test [1] is 0.716 (inactive); in test [1] (setting [3]) it was 0.742; in test [1] (measured here: PEO4 Z-AUC), 0.886.
As for `CCN1CCN(C(=O)Cc2ccc(Nc3ncc(F)c(Nc4ccc(C(=O)Nc5ccccc5Cl)cc4)n3)cc2)CC1`, the results for the Z-AUC in test [1], in test [1] (setting [3]) and in test [1] (measured here: PEO4 Z-AUC) were 0.278 (inactive), -0.415 and -1.09, respectively.
The matching figures for `CC(C)[C@]12O[C@H]1[C@@H]1O[C@]13[C@]1(O[C@H]1C[C@H]1C4=C(CC[C@@]13C)C(=O)OC4)[C@@H]2O`: -2.76 (inactive), -2.59 and -3.67.
Take `CCCN1CCO[C@@H]2c3cc(O)ccc3OC[C@H]21`: the results for the Z-AUC in test [1], in test [1] (setting [3]) and in test [1] (measured here: PEO4 Z-AUC) were 0.538 (inactive), 0.85 and 0.552, respectively.
As for `O=C(Oc1ccc([N+](=O)[O-])cc1)N1CCN(Cc2cccc(Oc3ccccc3)c2)CC1`, the Z-AUC in test [1] was 1.13 (inactive); in test [1] (setting [3]) it was 1.12; in test [1] (measured here: PEO4 Z-AUC), 1.4.
On to `C[C@]12CC[C@H]3[C@@H](CCC4=CC(=O)CC[C@@]43C)[C@H]1CC[C@H]2OC(=O)CCC1CCCC1`, for which the Z-AUC in test [1] was -0.757 (inactive); in test [1] (setting [3]), -0.855; in test [1] (measured here: PEO4 Z-AUC), -0.842.
As for `COCC1(CO)C(=O)C2CCN1CC2` (stereo not given), the values for the Z-AUC in test [1], in test [1] (setting [3]) and in test [1] (measured here: PEO4 Z-AUC) were 0.503 (inactive), 0.336 and 0.128, respectively.
`COc1ccc(C(=O)c2c(C)n(CCN3CCOCC3)c3cc(I)ccc23)cc1`: the Z-AUC in test [1] was -0.298 (inactive); in test [1] (setting [3]), -0.515; in test [1] (measured here: PEO4 Z-AUC), -0.461.
Regarding `N=c1c2c(-c3ccccc3)c(-c3ccccc3)n(Cc3ccccc3)c2ncn1C1CCC(O)CC1` (stereo not given), the values for the Z-AUC in test [1], in test [1] (setting [3]) and in test [1] (measured here: PEO4 Z-AUC) were 0.292 (inactive), -0.41 and -0.216, respectively.
For the compound `CC1(N2CCC(n3c([C@@H]4CCCNC4)nc4ccccc43)CC2)CCCCCCC1`, the Z-AUC was 1.01 (inactive) in test [1], 0.227 in test [1] (setting [3]) and 0.462 in test [1] (measured here: PEO4 Z-AUC).
Consider `O=C(NCC1CCOCC1)c1cnc(Nc2ccc(Cl)cc2Cl)nc1C(F)(F)F`, for which the Z-AUC in test [1] was 1.22 (inactive); in test [1] (setting [3]) it was 0.764; in test [1] (measured here: PEO4 Z-AUC), 1.04.
Consider `O=C(Oc1ccc([N+](=O)[O-])cc1)N1CCC(C(O)(c2ccc3c(c2)OCO3)c2ccc3c(c2)OCO3)CC1`, for which the Z-AUC in test [1] is 0.0942 (inactive); in test [1] (setting [3]) it was 0.266; in test [1] (measured here: PEO4 Z-AUC), 0.407.
As for `C[C@](O)(COc1ccc(C#N)cc1)C(=O)Nc1ccc(C#N)c(C(F)(F)F)c1`, the Z-AUC in test [1] was 0.66 (inactive); in test [1] (setting [3]), 0.716; in test [1] (measured here: PEO4 Z-AUC) it was 0.592.
For `CCNC(=O)CC1N=C(c2ccc(Cl)cc2)c2cc(OC)ccc2-n2c(C)nnc21` (stereo not given), the Z-AUC in test [1] was 0.242 (inactive); in test [1] (setting [3]) it was 0.653; in test [1] (measured here: PEO4 Z-AUC) it was 0.806.
For `Cc1[nH]nc2ccc(-c3cncc(OC[C@@H](N)Cc4c[nH]c5ccccc45)c3)cc12`, the Z-AUC in test [1] was -2.34 (inactive); in test [1] (setting [3]), -1.86; in test [1] (measured here: PEO4 Z-AUC), -2.37.
For `CN[C@@H]1Cc2cccc3[nH]c(=O)n(c23)C1`, the values for the Z-AUC in test [1], in test [1] (setting [3]) and in test [1] (measured here: PEO4 Z-AUC) were 1.45 (inactive), 1.4 and 1.34, respectively.
